Active and inactive are the calls of the source.

The nature of test [1]: binders of probe aFSTL3 on microarray, primary screen, stem cell growth factor project, biochemical, small-molecule microarray, fluorescence 635/667 (AID 1064).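 Note: measures binding of the biotinylated anti-FSTL3 antibody to printed compounds.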 The conditions noted are these: higher = more signal.
The nature of test [2]: binders from COS7 lysate, DM2A8 probe, primary screen, torsin A project, cell lysate, small-molecule microarray, fluorescence 635/667 (AID 1065). The conditions noted are these: higher = more signal, COS7 lysate expressing mutant human TOR1A.
The nature of test [3]: binders of probe aFGF2 on microarray, primary screen, stem cell growth factor project, biochemical, small-molecule microarray, fluorescence 635/667 (AID 1067).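 Note: measures binding of biotinylated aFGF2 protein to printed compounds on slides; z-score merges feature fluorescence and signal-to-noise across triplicate slides.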 The conditions noted are these: higher = more signal.
Test [4] in a line: binders of probe aFGF10 on microarray, primary screen, stem cell growth factor project, biochemical, small-molecule microarray, fluorescence 635/667 (AID 1071).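 Note: score merges 667 nm spot intensity and signal to noise from triplicate slides.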 To be noted: higher = more signal.
The target of test [5] is Neurogenic locus notch homolog protein 2 (Homo sapiens) (UniProt Q04721). As to the kind of experiment: Notch2 binders on small-molecule microarrays, primary screen, biochemical, small-molecule microarray, 635 nm fluorescence, stem cell growth factors (AID 1073). The conditions noted are these: Notch2 binding, higher = more signal.
Test [6] has as its target Pro-neuregulin-1, membrane-bound isoform (Homo sapiens) (UniProt Q02297). As to the kind of experiment: NRG1 binders on small-molecule microarrays, primary screen, psychiatric disease protein project, biochemical, small-molecule microarray, fluorescence 635/667 (AID 1075).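 Note: score combines 667 nm spot fluorescence with signal to noise.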 The conditions noted are these: NRG1 binding, 635 nm fluorescence, higher = more signal.
Test [7] has as its system Neuregulin-1 EGF-like domain. The experiment in a line: binders of neuregulin-1 EGF-like domain, primary screen, biochemical, small-molecule microarray, 635 nm fluorescence (AID 1081).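 Note: binding of the protein to compounds printed on small-molecule microarray slides.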 The conditions noted are these: small-molecule microarray binding, higher = more signal.
Test [8] in a line: FRG1 promoter luciferase signal modulators, primary screen, FRG1 inhibition for FSHD, cell-based, C2C12 myotubes, firefly/Renilla luciferase, luminescence (AID 1084). The conditions noted are these: higher = more signal, called active from +8 up or from −8 down.
Test [9] in a line: binders of probe aFST on microarray, primary screen, stem cell growth factor project, biochemical, small-molecule microarray, fluorescence 635/667 (AID 1086).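 Note: score merges 667 nm fluorescence with signal-to-noise of each printed compound spot.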 The conditions noted are these: higher = more signal.
A short description of test [10]: binders of probe aHhip on microarray, primary screen, stem cell growth factor project, biochemical, small-molecule microarray, fluorescence 635/667 (AID 1087).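 Note: score merges spot fluorescence at 667nm with spot signal to noise ratio.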 To be noted: higher = more signal.
In test [11] the test system is PRMT1 (protein arginine N-methyltransferase 1). The experiment in a line: PRMT1 binders on small-molecule microarrays, primary screen, biochemical, small-molecule microarray, 635 nm fluorescence (AID 1088).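 Note: binding of Prmt1 protein to compounds spotted on small-molecule microarray slides.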 The conditions noted are these: small-molecule microarray binding, higher = more signal.
The nature of test [12]: yeast growth modulation, basal conditions, primary screen, YJM789 clinical isolate, OD600, 24 h (AID 1089).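 Note: growth of clinical yeast isolate S. cerevisiae YJM 789 seeded 1000 cells per well; test concentration not given here.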 To be noted: S. cerevisiae YJM789 growth, higher = more signal, called active from +8 up or from −8 down.
A short description of test [13]: fission yeast growth modulation, primary screen, strain 972, OD600, 24 h, no modulator (AID 1090).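 Note: basal condition with compound alone and no growth modifier present; test concentration not given here.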 To be noted: S. pombe 972 growth, higher = more signal, called active from +8 up or from −8 down.
Test [14] is described as follows: S. cerevisiae growth modulation with rapamycin, primary screen, strain BY4716, OD600, 96 h (AID 1091). Note: test concentration not given here. To be noted: higher = more signal, called active from +8 up or from −8 down.
The target of test [15] is Torsin-1A-interacting protein 2 (Homo sapiens) (UniProt Q8NFQ8). The experiment in a line: LULL1 binders on small-molecule microarray, primary screen, cell lysate, human LULL1 lysate, 635/667 nm fluorescence (AID 1092).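 Note: probe is lysate of COS7 cells overexpressing human LULL1; score merges per-feature 667 nm fluorescence with signal-to-noise.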 The conditions noted are these: hLULL1 lysate binding, 635 nm fluorescence, higher = more signal.
The nature of test [16]: E. coli growth modulation, two-sided OD650, primary screen, E. coli filamentation project, strain DRC41, 24 h (AID 1093).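 Note: MC1000 strain lacking acrAB efflux and sulA so SOS filamentation is blocked; test concentration not given here.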 To be noted: OD650, 24 h, higher = more signal, called active from +8 up or from −8 down.
Test [17] in a line: small-molecule microarray binders of probe aLefty2, primary screen, biochemical, biotinylated probe, 635/667 nm fluorescence (AID 1094).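 Note: score merges spot fluorescence near 667 nm with spot signal-to-noise ratio.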 To be noted: higher = more signal.
The subject of test [18] is Noggin (protein binding on small-molecule microarray). As to the kind of experiment: Noggin binders on small-molecule microarray, primary screen, biochemical, 635/667 nm fluorescence (AID 1095).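 Note: score merges 667 nm feature fluorescence with signal to noise over triplicate slides.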 The conditions noted are these: 635 nm fluorescence, higher = more signal.
In test [19] the target is Neurogenic locus notch homolog protein 3 (Homo sapiens) (UniProt Q9UM47). As to the kind of experiment: NOTCH3 binders on small-molecule microarray, primary screen, biochemical, 635/667 nm fluorescence (AID 1096). The conditions noted are these: NOTCH3 binding, 635 nm fluorescence, higher = more signal.
A short description of test [20]: small-molecule microarray binders of probe aEGFR, primary screen, biochemical, biotinylated probe, 635/667 nm fluorescence (AID 1097).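 Note: probe is a biotinylated anti-EGFR antibody binding compounds printed on slides; score combines fluorescence near 667 nm and signal to noise of each spot.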 The conditions noted are these: higher = more signal.

Sequence of Neurogenic locus notch homolog protein 2 (Homo sapiens) (Q04721 whole entry, looked up, canonical isoform): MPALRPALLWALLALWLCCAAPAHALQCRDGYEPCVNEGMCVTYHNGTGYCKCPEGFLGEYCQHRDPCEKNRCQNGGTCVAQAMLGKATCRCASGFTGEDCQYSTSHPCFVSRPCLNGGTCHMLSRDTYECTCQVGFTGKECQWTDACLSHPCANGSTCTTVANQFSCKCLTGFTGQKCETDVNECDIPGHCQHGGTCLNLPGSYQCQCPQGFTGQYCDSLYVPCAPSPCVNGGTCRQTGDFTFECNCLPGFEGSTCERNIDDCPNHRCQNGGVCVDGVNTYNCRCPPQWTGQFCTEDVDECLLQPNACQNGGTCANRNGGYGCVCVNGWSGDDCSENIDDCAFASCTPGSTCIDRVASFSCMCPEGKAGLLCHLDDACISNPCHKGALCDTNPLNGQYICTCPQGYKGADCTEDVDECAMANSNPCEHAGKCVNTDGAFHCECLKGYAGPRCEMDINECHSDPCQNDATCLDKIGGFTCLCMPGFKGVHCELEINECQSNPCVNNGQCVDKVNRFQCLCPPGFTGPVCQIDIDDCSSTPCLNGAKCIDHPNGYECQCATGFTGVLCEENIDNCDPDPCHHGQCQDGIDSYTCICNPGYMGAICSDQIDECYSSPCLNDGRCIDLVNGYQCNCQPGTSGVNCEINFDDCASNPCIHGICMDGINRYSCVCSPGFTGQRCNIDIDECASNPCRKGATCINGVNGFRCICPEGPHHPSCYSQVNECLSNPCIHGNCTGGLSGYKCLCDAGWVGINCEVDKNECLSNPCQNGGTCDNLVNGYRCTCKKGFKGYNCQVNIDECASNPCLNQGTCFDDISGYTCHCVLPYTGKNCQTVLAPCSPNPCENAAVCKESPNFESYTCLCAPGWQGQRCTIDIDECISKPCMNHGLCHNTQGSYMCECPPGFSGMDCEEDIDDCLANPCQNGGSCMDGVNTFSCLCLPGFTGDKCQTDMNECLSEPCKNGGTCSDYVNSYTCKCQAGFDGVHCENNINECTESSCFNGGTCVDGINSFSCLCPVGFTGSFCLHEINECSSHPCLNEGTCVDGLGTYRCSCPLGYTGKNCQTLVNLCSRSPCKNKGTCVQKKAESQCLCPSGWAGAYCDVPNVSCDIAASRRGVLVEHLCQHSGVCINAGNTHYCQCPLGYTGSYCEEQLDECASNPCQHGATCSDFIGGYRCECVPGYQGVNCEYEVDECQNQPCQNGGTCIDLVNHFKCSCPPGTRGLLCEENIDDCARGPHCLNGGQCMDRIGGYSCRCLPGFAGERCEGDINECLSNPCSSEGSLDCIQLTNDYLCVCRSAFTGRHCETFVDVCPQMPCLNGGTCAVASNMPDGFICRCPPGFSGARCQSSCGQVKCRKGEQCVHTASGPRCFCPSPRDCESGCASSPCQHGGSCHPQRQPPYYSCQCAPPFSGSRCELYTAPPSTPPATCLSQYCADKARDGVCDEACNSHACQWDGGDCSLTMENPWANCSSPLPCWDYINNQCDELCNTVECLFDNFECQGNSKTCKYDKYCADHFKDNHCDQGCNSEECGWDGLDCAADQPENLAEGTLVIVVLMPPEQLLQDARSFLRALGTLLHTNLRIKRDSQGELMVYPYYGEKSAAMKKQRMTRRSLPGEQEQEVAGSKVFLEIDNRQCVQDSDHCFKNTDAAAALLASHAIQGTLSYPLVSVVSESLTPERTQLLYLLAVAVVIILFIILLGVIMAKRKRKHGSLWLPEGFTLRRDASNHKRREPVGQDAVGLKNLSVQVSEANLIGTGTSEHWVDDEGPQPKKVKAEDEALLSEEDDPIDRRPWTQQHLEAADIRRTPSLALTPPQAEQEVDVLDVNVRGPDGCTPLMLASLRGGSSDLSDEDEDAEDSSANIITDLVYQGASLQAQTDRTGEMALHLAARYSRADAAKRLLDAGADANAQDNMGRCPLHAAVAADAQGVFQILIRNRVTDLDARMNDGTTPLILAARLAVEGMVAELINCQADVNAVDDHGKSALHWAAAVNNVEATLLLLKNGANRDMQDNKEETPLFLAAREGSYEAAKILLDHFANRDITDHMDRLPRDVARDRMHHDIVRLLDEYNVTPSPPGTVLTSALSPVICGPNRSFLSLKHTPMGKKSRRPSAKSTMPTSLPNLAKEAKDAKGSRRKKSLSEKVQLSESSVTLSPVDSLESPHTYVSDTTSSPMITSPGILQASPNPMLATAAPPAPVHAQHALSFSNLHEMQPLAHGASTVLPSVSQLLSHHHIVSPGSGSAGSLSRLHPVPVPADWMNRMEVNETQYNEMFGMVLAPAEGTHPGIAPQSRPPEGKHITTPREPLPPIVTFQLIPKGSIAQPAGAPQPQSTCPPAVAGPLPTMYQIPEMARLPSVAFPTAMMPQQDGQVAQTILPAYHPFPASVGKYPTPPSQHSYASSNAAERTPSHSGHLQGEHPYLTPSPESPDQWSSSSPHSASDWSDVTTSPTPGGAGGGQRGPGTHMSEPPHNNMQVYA
Sequence of Torsin-1A-interacting protein 2 (Homo sapiens) (Q8NFQ8 whole entry, looked up): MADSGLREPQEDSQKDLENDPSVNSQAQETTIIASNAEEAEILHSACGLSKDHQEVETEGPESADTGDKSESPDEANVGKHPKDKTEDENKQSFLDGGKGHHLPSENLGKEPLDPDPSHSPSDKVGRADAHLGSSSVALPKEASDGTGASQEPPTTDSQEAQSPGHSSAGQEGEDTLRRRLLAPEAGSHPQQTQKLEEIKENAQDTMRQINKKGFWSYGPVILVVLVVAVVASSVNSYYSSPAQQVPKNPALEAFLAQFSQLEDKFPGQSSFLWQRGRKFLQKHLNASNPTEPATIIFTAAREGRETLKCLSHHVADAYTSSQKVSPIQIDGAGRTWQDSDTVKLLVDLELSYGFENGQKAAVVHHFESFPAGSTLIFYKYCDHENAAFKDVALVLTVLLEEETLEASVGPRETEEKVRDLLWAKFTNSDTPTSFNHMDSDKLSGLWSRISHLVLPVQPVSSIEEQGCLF
Sequence of Pro-neuregulin-1, membrane-bound isoform (Homo sapiens) (Q02297 whole entry, looked up, the tested form may be a part, canonical isoform): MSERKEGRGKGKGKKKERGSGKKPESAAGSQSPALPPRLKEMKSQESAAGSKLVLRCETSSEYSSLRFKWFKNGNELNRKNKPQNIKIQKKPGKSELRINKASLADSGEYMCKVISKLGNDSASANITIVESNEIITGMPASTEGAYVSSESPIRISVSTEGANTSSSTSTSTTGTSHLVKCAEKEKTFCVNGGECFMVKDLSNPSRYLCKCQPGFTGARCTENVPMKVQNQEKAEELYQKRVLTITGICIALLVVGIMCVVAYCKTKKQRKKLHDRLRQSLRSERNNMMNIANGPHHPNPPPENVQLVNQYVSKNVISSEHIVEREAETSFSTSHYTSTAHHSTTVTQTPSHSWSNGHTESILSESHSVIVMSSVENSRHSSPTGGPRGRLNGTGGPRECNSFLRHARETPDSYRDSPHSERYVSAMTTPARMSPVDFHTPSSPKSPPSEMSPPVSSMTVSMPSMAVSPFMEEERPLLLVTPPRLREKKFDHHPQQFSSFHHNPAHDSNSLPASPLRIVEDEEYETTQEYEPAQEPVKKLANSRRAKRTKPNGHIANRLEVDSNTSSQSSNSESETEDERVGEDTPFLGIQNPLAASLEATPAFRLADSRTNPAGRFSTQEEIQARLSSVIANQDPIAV

In the case of `CCOC(=O)C[C@H]1[C@H](OC(=O)c2cc3ccccc3oc2=O)[C@@H](NC(=O)c2ccccc2)c2cc(OCCCO)ccc2N1C(=O)c1ccccc1`, the composite z-score in test [1] is -0.319; in test [2] it was 0.524; in [3], -0.105; in [4] it was 0.462; in [5], 1.17; in test [6], 0.0287. Moreover, the composite z-score in [7] was 0.819; in test [9], 0.349; in [10] it was -0.199; in test [11], 0.58; in test [15] it was -0.098; in test [17], -0.0422. The composite z-score was determined as 0.992 in test [18], 0.819 in test [19] and 0.223 in test [20]. In addition, the z-score in [8] was 1.57 (inactive); in [12], 0.126 (inactive); in test [13], -1.64 (inactive); in [14] it was -0.277 (inactive); in [16], -0.12 (inactive).
On to `COC(=O)C1=CC(CCCO)=CC(c2ccc(CN3CCCC3)cc2)N(Cc2cccc(OC(F)(F)F)c2)C=C1C(=O)OC` (stereo not given), for which the composite z-score in [1] is 0.928; in test [2], -0.185; in test [3], -0.0361; in test [4] it was 0.419; in [5], 1.44; in [6] it was 1.79. The composite z-score in [7] was 1.11; in [9], 0.857; in [10] it was -0.0994; in test [11] it was 1.44; in test [15] it was 3.31; in [17] it was 0.373. Further, the composite z-score is -0.116 in [18], 0.888 in test [19] and -0.0418 in test [20]. The z-score was -0.616 (inactive) in test [8]; -1.22 (inactive) in test [12]; -9.89 (active) in test [13]; -1.11 (inactive) in test [14]; -2.59 (inactive) in test [16].
For the molecule `COC(=O)[C@@H]1N=C(c2ccc(OCCCO)cc2)O[C@@H]1c1ccccc1`, the composite z-score in test [1] is 0.497; in test [2], -0.0336; in test [3], -0.103; in [4], -0.789; in [5], -0.997; in test [6], 0.403. Also, the composite z-score in test [7] was 0.326; in test [9], -0.456; in test [10] it was 0.176; in test [11], -1.01; in test [15], 1.58; in test [17], -0.149. The composite z-score in test [18] is -0.993; in test [19], -1; in test [20], -0.0485. The z-score was 7.16 (inactive) in test [8]; -1.16 (inactive) in test [12]; -2.33 (inactive) in test [13]; -2.55 (inactive) in test [14]; 1.11 (inactive) in [16].
Take `CCCCNC(=O)c1ccc(C#CC(C)(C)C)c(OC(C)=O)c1`: the composite z-score in test [1] was -0.769; in test [2], 0.212; in test [3], -0.132; in [4], 0.572; in test [5], 1.04; in [6], 0.158. Also, the composite z-score in [7] is 0.865; in test [9] it was 0.031; in [10] it was -0.0994; in test [11], 1.45; in test [15], 0.503; in test [17], -0.159. For the same molecule, the results for the composite z-score in [18], in test [19] and in test [20] were 0.0904, 1.1 and -0.127, respectively. Besides, the z-score was 4.66 (inactive) in [8]; 0.0582 (inactive) in [12]; -5.49 (inactive) in [13]; -1 (inactive) in test [14]; 1.05 (inactive) in [16].
Consider `C=CCC(OC(C)=O)[C@@H]1[C@@H](N(Cc2ccc(-c3cccc(C(F)(F)F)c3)o2)C(=O)c2ccc(-c3ccccc3)cc2)c2cc(OCCCO)ccc2N1C(=O)Cc1ccc2ccccc2c1` (stereo not given in full), for which the composite z-score in [1] is -0.414; in [2] it was -0.732; in test [3] it was -0.0454; in test [4], -0.342; in test [5], -0.753; in test [6] it was -0.337. Further, the composite z-score is -0.0291 in test [7]; 1.09 in [9]; 0.0156 in [10]; -0.457 in test [11]; 0.512 in test [15]; -0.0928 in test [17]. For the same molecule, the composite z-score in test [18] is -0.214; in test [19] it was -0.3; in test [20], -0.235. Moreover, the z-score in test [8] is -0.0069 (inactive); in [12], 0.955 (inactive); in [13], 0.863 (inactive); in test [14] it was 1.09 (inactive); in [16], -0.898 (inactive).
